According to PubChem BioAssay (NCI):
Where “and” joins values, the source holds several entries; their conditions need not be identical. Identical values can stand only once. About 83,000 compounds went through this panel and 20% of them were active in at least one assay; those are over-represented in the sample as a whole.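 Compound tested at a single concentration for 48 hours in 96-well plates; a percent growth value below 10 was scored as active.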 Values without a mark were called inactive. Calls of active or inactive are those of the source.

The compounds below were run on MDA-MB-468 breast (assay: NCI-60 one-dose screen, 48 h (100 = growth as untreated, 0 = no growth, -100 = all killed)). Conditions: 10 µM unless noted.

With `CN(/C(N)=N/N=C/c1c2ccccc2cc2ccccc12)C1CCCCC1` the growth was 4.88% (active).
For `N=C(N)c1ccc(-c2ccc(-c3ccc(Cl)cc3Cl)o2)cc1`, the growth was -84.4% (active).
For `Cc1cc(Cl)nc(N(CCCNc2ccnc3cc(Cl)ccc23)Cc2cccs2)n1`, the growth was -30.1% (active).
In the case of `Cc1cc(N2CCOCC2)nc(N[C@@H]2CCC[C@H](Nc3ccnc4cc(Cl)ccc34)C2)n1`, the growth is reported as -6.14% (active).
In the case of `C=CC(=O)N(C)[C@H]1C[C@H]2OC(C)(C1OC)n1c3ccccc3c3c4c(c5c6ccccc6n2c5c31)C(=O)NC4` (stereo not given in full), the growth is reported as -52.4% (active).
`COc1ccccc1CNCCCN1C(=O)c2ccc3c4c(ccc(c24)C1=O)C(=O)N(CCCNCCCCNCCCCN)C3=O` was tested, and the growth was -47% (active).
With `COc1ccc(-c2cn3ccnc3c(-c3ccc4ncn(C5CCCCC5)c4c3)n2)cc1` the growth was 2.59% (active).
In the case of `Clc1ccc2nc3nc4ccc[nH]c4cc3c2c1`, the growth is reported as -31.5% (active).
For `CC(=O)Nc1cccc(-n2cnc3cc(-c4ccc(O)cc4)ccc32)c1`, the growth was -0.935% (active).
In the case of `O=C(NNc1ccccc1)c1ccccc1`, the growth is reported as 87.1% and 103%.

Compared with `CCCCN(CCCC)C(=O)CC`, `CCOc1ccc(Cc2nccc3cc(OCC)c(OCC)cc23)cc1OCC` is lower in growth: 113% for the first, 61.4% for the second.

Compared with `N#Cc1c(-c2ccccc2)cc(-c2ccccc2)n(CCCCC(=O)O)c1=O`, `CC(C)CCSc1nc(Nc2ccccc2)c(C#N)c(-c2ccccc2)n1` is lower in growth: 89.1% for the first, 43.4% for the second.

Compared with `O=c1c(-c2nc3ccccc3[nH]2)cc2ccccc2n1Cc1cn(Cc2ccc(N3CCOCC3)cc2)nn1`, `Cc1cc(N2CCN(c3ccnc4cc(Cl)ccc34)CC2)nc(N2CCOCC2)n1` is higher in growth: 64.3% for the first, 68.7% for the second.

Compared with `CNC(=S)NC(C)(C)C`, `COC(=O)c1cc(C(=O)OC)cc([N+](=O)[O-])c1` is lower in growth: 111% for the first, 107% for the second.

Going from `CS(=O)(=O)c1ccc(NC(=O)c2ccccc2)nc1` to `C/C(O)=C(/C=N\C(=S)Nc1ccc(S(=O)(=O)Nc2nccs2)cc1)C(=O)Nc1ccccc1C`, the growth falls from 105% to 82%.

First: CC1(C(=O)O)NC(C(=O)O)Cc2c1[nH]c1ccccc21 (stereo not given)
Second: CCCC(=O)Nc1ccc2c(c1)CN1C(=O)c3ccccc3C1=N2
The growth of the first is higher: 113% for the first, 97.8% for the second.

First: COCCNC(=O)Cc1cc(-c2ccc(Cl)cc2)n(-c2ccccc2)c1C
Second: COc1ccc(/C(C)=C(\c2ccc(Cl)cc2)c2ccc(OCCN)cc2)cc1
The growth of the first is higher: 73% for the first, 67.2% for the second.

Compared with `O=C(CS)OCC(COC(=O)CS)(COC(=O)CS)COC(=O)CS`, `CCCCOC(=O)C1OC(Oc2ccc3c(C)cc(=O)oc3c2)[C@@H](OC(C)=O)C(OC(C)=O)C1OC(C)=O` (stereo not given in full) is higher in growth: 78.8% for the first, 101% for the second.

First: O=[N+]([O-])c1ccc(Oc2cccnc2)c([N+](=O)[O-])c1
Second: O=C(Cn1ccc(=O)[nH]c1=O)c1ccc([N+](=O)[O-])o1
The growth of the first is lower: 21.6% for the first, 44.4% for the second.

First: COc1cc(OC)c(C(=O)/C=C/c2ccc(C(F)(F)F)cc2)c(OC)c1
Second: COc1cccc(/C=C/C(=O)c2c(C)nc3ccccc3c2/C=C/c2ccc(C)cc2)c1OC
The growth of the first is lower: 46.3% for the first, 58.3% for the second.

Going from `COc1cc(-c2cc(/C=C3\C(=O)Nc4ccc(Cl)cc43)[nH]n2)cc(OC)c1OC` to `COCCOc1cc2ncnc(N3CCN(S(=O)(=O)c4ccccc4Cl)CC3)c2cc1OCCOC`, the growth falls from 67.7% to 57.1%.

Going from `COc1cccc(-c2nc3sccn3c2-c2ccnc(NCCN3CCCNS3(=O)=O)n2)c1` to `Cc1nc2sccn2c1-c1csc(Nc2ccccc2Cl)n1`, the growth falls from 102% to 19%.

First: Oc1ccc(CN2CCC(N3CCOCC3)CC2)c2cccnc12
Second: C#CCOc1ccc(C(Nc2ccc(OC)cc2)c2nnnn2C2CCCCC2)cc1 (stereo not given)
The growth of the first is lower: 36.6% for the first, 101% for the second.

Compared with `c1ccc(-c2nc3nonc3nc2-c2ccccc2)cc1`, `COc1ccc(/C=N/Nc2nc(Nc3ccccc3)nc(Nc3ccc(S(N)(=O)=O)cc3)n2)cc1` is higher in growth: 38.9% for the first, 76.3% for the second.

Compared with `CN(C)CCCC1(c2ccc(F)cc2)OCc2cc(-c3ccc(C(F)(F)F)nc3)ccc21` (stereo not given), `CCOC(=O)c1cn2ncnc(Oc3ccc(NC(=O)NC4CC4)c(Cl)c3)c2c1C` is higher in growth: 73.3% for the first, 90.1% for the second.
